Assay [1] in a line: Quantitative High-Throughput drug screen in 47 multiple myeloma cell lines against the NCATS MIPE library collection: U266_ATCC cell viability assay (AID 1919864). Note: nearly all actives have a fitted effect of over 35% in size. An outline of the steps:
(§1)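 MIPE 4.0 approved/investigational drugs; 500 cells/well; 48 h 37 °C humidified 5% CO2; CTG luminescence readout; DMSO = 100%, media = 0% viability.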

Assay [2] is described as follows: Quantitative High-Throughput drug screen in 47 multiple myeloma cell lines against the NCATS MIPE library collection: XG6_PLB cell viability assay (AID 1919865). Note: nearly all actives have a fitted effect of over 40% in size. An outline of the steps:
as §1

A short description of assay [3]: Quantitative High-Throughput drug screen in 47 multiple myeloma cell lines against the NCATS MIPE library collection: VP6_DJ cell viability assay (AID 1919867). Note: nearly all actives have a fitted effect of over 40% in size. An outline of the steps:
as §1

A short description of assay [4]: Quantitative High-Throughput drug screen in 47 multiple myeloma cell lines against the NCATS MIPE library collection: UTMC2_PLB cell viability assay (AID 1919868). Note: nearly all actives have a fitted effect of over 55% in size. The conditions noted are these: CellTiter-Glo ATP luminescence, 48 h; viability (% of DMSO control): at 45.8 µM (top of the series). An outline of the steps: as §1
A general note: In ATP-based viability assays light output follows the ATP content of the culture.

Assay [5] is described as follows: Quantitative High-Throughput drug screen in 47 multiple myeloma cell lines against the NCATS MIPE library collection: PE2_PLB cell viability assay (AID 1919869). Note: nearly all actives have a fitted effect of over 35% in size. An outline of the steps:
as §1

Assay [6] is described as follows: Quantitative High-Throughput drug screen in 47 multiple myeloma cell lines against the NCATS MIPE library collection: PCM6_Riken cell viability assay (AID 1919870). Note: nearly all actives have a fitted effect of over 30% in size. An outline of the steps: as §1
Assay [7] is described as follows: Quantitative High-Throughput drug screen in 47 multiple myeloma cell lines against the NCATS MIPE library collection: RPMI8226_ATCC cell viability assay (AID 1919871). Note: nearly all actives have a fitted effect of over 30% in size. An outline of the steps: as §1
A short description of assay [8]: Quantitative High-Throughput drug screen in 47 multiple myeloma cell lines against the NCATS MIPE library collection: OPM2_DSMZ cell viability assay (AID 1919872). Note: nearly all actives have a fitted effect of over 30% in size. An outline of the steps:
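CellTiter-Glo luminescence (ATP) after 48 h compound exposure, 37C/5% CO2; 500 cells/well; MIPE 4.0 approved/investigational drugs pinned in; DMSO = 100%, media only = 0% viability.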

Assay [9] is described as follows: Quantitative High-Throughput drug screen in 47 multiple myeloma cell lines against the NCATS MIPE library collection: XG1_PLB cell viability assay (AID 1919866). Note: nearly all actives have a fitted effect of over 35% in size. An outline of the steps:
as §1

Inconclusive results are not listed. A number with no mark means an inactive call. The source made the active and inactive calls. Calls come from the whole dose curve; as a rule, active = well fitted cell-killing curve with a large enough effect; inconclusive = small, poorly fitted or top-dose-only effect, or effect the other way; inactive = no such curve, though single readings can be large or run the other way.
Potency is the fitted concentration of half-maximal effect.

In the case of `CN1[C@H]2CC[C@H]1CC(OC(=O)c1c[nH]c3ccccc13)C2` (some centres not stated), the Potency is 10.5 µM (active) in assay [1], 16.6 µM (active) in [2], 8.33 µM (active) in assay [3] and 6.62 µM (active) in [6]. Further, the Potency entry in [4], in assay [5], in [7] and in assay [8] was “inactive” throughout.

As to `O=C(C=Cc1ccc(O)cc1)c1ccc(O)cc1O`, the Potency in [1] is 23.5 µM (active); in [2] it was 18.7 µM (active); in assay [9] it was 16.6 µM (active); in [3], 18.7 µM (active); in [6] it was 16.6 µM (active).

`CC(C)CNc1ccnc(NCc2csc(-c3ccccc3)n2)n1`: the Potency in assay [1] was 20.9 µM (active); in assay [2] it was 16.6 µM (active); in assay [9], 16.6 µM (active); in assay [4], 10.5 µM (active); in [5], 18.7 µM (active); in assay [6], 14.8 µM (active).

On to `CC=C1C2C=C(C)CC1(N)c1ccc(=O)[nH]c1C2` (configuration not stated), for which the Potency entry in assay [1], in [2], in [9], in assay [7] and in [8] was “inactive” in each case.

With `C[C@@H]1C[C@H]2[C@@H]3CCC4=CC(=O)C=C[C@]4(C)[C@@]3(F)[C@@H](O)C[C@]2(C)[C@@]1(O)C(=O)CO`, the Potency entry in assay [1], in assay [2], in [9], in [4], in assay [5] and in assay [6] was “inactive” in each case. For the same molecule, the Potency result in assay [8] was “inactive”. The Potency in assay [7] was 0.0166 µM (active).

Take `Cc1nc(NC(=O)N2CCC[C@@H]2C(N)=O)sc1-c1csc(C(C)(C)C)n1`: the Potency in [1] is 9.35 µM (active); in assay [2], 4.69 µM (active); in assay [3], 0.264 µM (active); in assay [5], 5.9 µM (active); in assay [6] it was 4.69 µM (active).

With `CO[C@H]1O[C@@H]2O[C@@]3(C)CC[C@@H]4[C@@H](C)CC[C@@H]([C@H]1C)[C@@]24OO3`, the Potency entry in [1] and in [8] was “inactive” in each case. For the same molecule, the figures for the Potency in assay [2], in assay [9] and in assay [7] were 2.64 µM (active), 2.96 µM (active) and 0.833 µM (active), respectively.

Take `CC[C@@H]([C@H](C)O)n1ncn(-c2ccc(N3CCN(c4ccc(OCC5CO[C@@](Cn6cncn6)(c6ccc(F)cc6F)C5)cc4)CC3)cc2)c1=O` (some centres not stated): the Potency entry in assay [1] was “inactive”. For the same molecule, the values for the Potency in assay [2], in assay [3] and in assay [5] were 20.9 µM (active), 23.5 µM (active) and 10.5 µM (active), respectively.

`O=C1NC(=O)C(c2cnc3ccccn23)=C1c1cn2c3c(cccc13)CN(C(=O)N1CCOCC1)CC2`: the Potency result in [1] was “inactive”. The Potency was 1.87 µM (active) in [2]; 5.26 µM (active) in assay [3]; 0.001 µM (active) in assay [4]; 7.43 µM (active) in assay [6]; 18.7 µM (active) in assay [7]; 0.0047 µM (active) in assay [8].

As to `O=C1CCCC(=O)C1C(=O)c1ccc(C(F)(F)F)cc1[N+](=O)[O-]`, the Potency in assay [1] was 20.9 µM (active). The Potency result in assay [2], in assay [9], in [5] and in assay [6] was “inactive” each time.

In the case of `COc1cc2nccc(Oc3ccc(NC(=O)Nc4cc(C)on4)c(Cl)c3)c2cc1OC`, the Potency was 20.9 µM (active) in assay [1], 0.118 µM (active) in assay [2], 1.66 µM (active) in assay [9] and 23.5 µM (active) in [7].

For `Nc1[nH]nc2nnc(-c3c(-c4ccccc4)nn4ccccc34)cc12`, the Potency in assay [1] was 5.26 µM (active); in assay [2], 3.72 µM (active); in [9], 6.62 µM (active); in assay [3], 1.66 µM (active); in [4], 4.18 µM (active); in assay [5], 9.35 µM (active). The Potency entry in assay [7] and in assay [8] was “inactive” in each case.

Regarding `CN[C@@H]1[C@@H](O)[C@@H](O[C@@H]2[C@@H](O)[C@H](O[C@H]3O[C@H](CN)[C@@H](O)[C@H](O)[C@@H]3O)[C@@H](N)C[C@@H]2NC(=O)[C@@H](O)CN)OC[C@]1(C)O`, in assay [1], the Potency was 18.7 µM (active). For the same molecule, the Potency result in assay [2], in [9] and in assay [7] was “inactive” each time.

As for `COc1ccc(CCC(=O)Nc2nc3ccc(Cl)cc3s2)cc1OC`, the Potency in [1] is 16.6 µM (active); in [2], 23.5 µM (active); in assay [9], 16.6 µM (active); in assay [5], 23.5 µM (active). The Potency result in [8] is “inactive”.

For the molecule `CCc1cc(-c2n[nH]c(C)c2-c2ccc3c(c2)OCCO3)c(O)cc1O`, the Potency is 7.43 µM (active) in assay [1]; 9.35 µM (active) in [2]; 4.18 µM (active) in assay [9]; 4.18 µM (active) in assay [3]; 8.33 µM (active) in [5]; 8.33 µM (active) in [6]. Further, in assay [7], the Potency is 6.62 µM (active).

As for `O=C1Nc2ccc(I)cc2C1=Cc1cc(Br)c(O)c(Br)c1`, the Potency result in assay [1], in assay [2], in [7] and in [8] was “inactive” throughout. The Potency in assay [9] was 20.9 µM (active); in [4], 14.8 µM (active); in [5], 14.8 µM (active).

Regarding `CC(C)CN(C[C@@H](O)[C@H](Cc1ccccc1)NC(=O)O[C@H]1CO[C@H]2OCC[C@H]21)S(=O)(=O)c1ccc(N)cc1`, the Potency in assay [1] is 1.32 µM (active); in assay [2] it was 3.72 µM (active); in [9] it was 16.6 µM (active); in assay [3], 8.33 µM (active); in [4] it was 13.2 µM (active); in assay [6] it was 4.69 µM (active). Moreover, the Potency entry in assay [5] and in assay [8] was “inactive” throughout.

For the molecule `CN(C)N=Nc1nc[nH]c1C(N)=O`, the Potency entry in assay [1], in assay [6], in assay [7] and in assay [8] was “inactive” each time. Further, the Potency in [2] was 5.26 µM (active); in [9], 2.64 µM (active).

Values taken from PubChem BioAssay (NCATS).
